Laboratory results taken from PubChem BioAssay (NCI).
This is part of a sample that, as a whole, favours compounds with a hit. Of some 79,000 tested, about 15% had one in any assay. Values without a mark were called inactive. The source made the active and inactive calls. No stated cut-off is given here; in the data, active means growth inhibition above about 70%; inactive means the rest.

Legend:
[1] = NCI Yeast Anticancer Drug Screen. Data for the rad50 strain (AID 155);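 further: 0% = growth of vehicle-only cultures of the same strain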; conditions: S. cerevisiae rad50 strain growth inhibition, stronger effect = higher value
Method in brief: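 Relative growth inhibition (compound vs vehicle) was measured in yeast with a defined repair-gene alteration.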

[2] = NCI Yeast Anticancer Drug Screen. Data for the mec2-1 strain (AID 157); conditions: S. cerevisiae mec2-1 strain, stronger effect = higher value
Method in brief: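 Mutant yeast (mec2-1) grown with compound; growth inhibition relative to vehicle control reported.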

[3] = NCI Yeast Anticancer Drug Screen. Data for the sgs1 mgt1 strain (AID 161);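 further: 0% = growth of cultures given vehicle only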; conditions: S. cerevisiae sgs1 mgt1 strain, stronger effect = higher value
Method in brief: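 Percent growth inhibition was derived by comparing compound-exposed mutant yeast with vehicle-exposed cultures. The strain carries alterations in DNA damage repair.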

[4] = NCI Yeast Anticancer Drug Screen. Data for the cln2 rad14 strain (AID 165);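 further: 0% = growth equal to vehicle treated cultures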; conditions: S. cerevisiae cln2 rad14 strain, stronger effect = higher value
Method in brief: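 Readout is yeast growth inhibition versus vehicle-treated controls, using a strain with cln2 and rad14 alterations exposed to compound.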

[5] = NCI Yeast Anticancer Drug Screen. Data for the bub3 strain (AID 167); conditions: S. cerevisiae bub3 mutant strain, stronger effect = higher value
Method in brief: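 Screening used yeast with an engineered genetic alteration affecting cell cycle control. Compound-exposed cultures were compared with vehicle cultures, and reduced growth was taken as inhibition.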

[6] = NCI Yeast Anticancer Drug Screen. Data for the mlh1 rad18 strain (AID 175); conditions: S. cerevisiae mlh1 rad18 strain growth inhibition, stronger effect = higher value
Method in brief: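 Genetically defined yeast (DNA repair-deficient) exposed to compounds; growth inhibition determined relative to vehicle.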

[7] = at 5.0 µM (retest, dose inferred, filed as 0.5)
[8] = at 50.0 µM (retest, dose inferred, filed as 5.0)

| SMILES | growth inhibition [1, 7] | growth inhibition [1, 8] | growth inhibition ([1]; at 50.0 µM) | growth inhibition [2, 7] | growth inhibition [2, 8] | growth inhibition ([2]; at 50.0 µM) | growth inhibition [3, 7] | growth inhibition [3, 8] | growth inhibition ([3]; at 50.0 µM) | growth inhibition [4, 7] | growth inhibition [4, 8] | growth inhibition ([4]; at 50.0 µM) | growth inhibition [5, 7] | growth inhibition [5, 8] | growth inhibition ([5]; at 50.0 µM) | growth inhibition [6, 7] | growth inhibition [6, 8] | growth inhibition ([6]; at 50.0 µM) |
| --- | --- | --- | --- | --- | --- | --- | --- | --- | --- | --- | --- | --- | --- | --- | --- | --- | --- | --- |
| O=S(=O)(ON=C1C=CC(=NOS(=O)(=O)c2ccccc2)C=C1)c1ccccc1 | 27% | 44% | 95.2% (active) | 6% | 55% | 94% (active) | 21% | 48% | 95% (active) | 16% | 54% | 94.1% (active) | 14% | 54% | 96.7% (active) | 48% | 76% (active) | 96% (active) |
| CCN(CC)CCOC(=O)c1ccc(N=Nc2ccc(O)c3ccccc23)cc1 | 0% | 99% (active) | 98.8% (active) | 4% | 100% (active) | 99.1% (active) | 6% | 99% (active) | 99% (active) | 6% | 99% (active) | 86.8% (active) | -2% | 99% (active) | 41.1% | -7% | 99% (active) | 99% (active) |
| Cc1nc(N)sc1N=Nc1ccc(Cl)cc1Cl | 4% | 90% (active) | 82.5% (active) | 1% | 90% (active) | 76.4% (active) | 4% | 94% (active) | 84.2% (active) | 2% | 48% | 84.3% (active) | 1% | 55% | 81.7% (active) | 16% | 97% (active) | 93.4% (active) |
| CCC(/C=C/c1ccccc1)=N\Nc1ccccc1 | 11% | 89% (active) | 47.7% | -10% | 83% (active) | 79% (active) | 1% | 91% (active) | 34.1% | -27% | 76% (active) | -12.3% | -15% | 90% (active) | 87.3% (active) | -13% | 95% (active) | 74.4% (active) |
| CN(C)CCNC(=O)C(c1ccccc1)c1ccccc1 | 31% | 13% | 63.1% | 2% | -4% | 94.7% (active) | 6% | -25% | 12.8% | -1% | -3% | 96.2% (active) | -1% | -11% | 98% (active) | 30% | 11% | 98.5% (active) |
| CCOc1cc2c(OCc3ccccc3)cc3c4cc(OC)c(OC)cc4c[n+](C)c3c2cc1OC | 98% (active) | 99% (active) | 59.6% | 96% (active) | 99% (active) | 46.2% | 97% (active) | 99% (active) | 50.8% | 97% (active) | 99% (active) | 55% | 97% (active) | 99% (active) | 50.3% | 97% (active) | 99% (active) | 50.1% |
| O=[N+]([O-])c1nccn1CCCNCCCn1ccnc1[N+](=O)[O-] | 27% | 28% | 0.45% | 0% | -2% | 1.2% | 15% | 26% | -6.7% | 24% | 17% | -20.1% | 8% | 14% | -14.9% | 24% | 20% | 21.1% |
| O=Cc1c(O)ccc2ccccc12.[Cu+2] | -27% | 95% (active) | 99.3% (active) | -2% | 47% | 99.2% (active) | -7% | 97% (active) | 99.2% (active) | -19% | 42% | 99% (active) | -54% | 94% (active) | 98.8% (active) | -14% | 97% (active) | 99.2% (active) |
| N#CC1(C#N)C2C=CC(C3CCC=C32)C1(C#N)C#N (configuration not stated) | 14% | 93% (active) | 0.4% | 17% | 97% (active) | 45.3% | 11% | 96% (active) | 60.5% | 10% | 60% | -16.2% | 25% | 97% (active) | 95% (active) | 25% | 97% (active) | 68.8% |
